Test results reported in paper PMC7819943, “Rice protein-binding microarrays: a tool to detect cis-acting elements near promoter regions in rice”.
In all, about 35,000 sequences were measured (“fluorescence intensity (a.u.)”: median about 10,000, highest 2% from about 52,000 on). Many of the other results were omitted from the sample, so the highest values are more common in it than they were.

Biological target: T1, OsWOX13 (Oryza sativa, UniProt Q5QMM3 1-267)
T1 sequence: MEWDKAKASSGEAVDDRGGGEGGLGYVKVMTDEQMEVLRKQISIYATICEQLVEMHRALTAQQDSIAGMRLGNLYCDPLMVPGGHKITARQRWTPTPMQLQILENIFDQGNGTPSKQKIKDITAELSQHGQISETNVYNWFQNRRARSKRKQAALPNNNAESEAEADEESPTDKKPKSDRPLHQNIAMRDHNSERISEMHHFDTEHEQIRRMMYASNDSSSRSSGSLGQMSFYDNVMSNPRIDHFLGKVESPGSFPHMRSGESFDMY
Experiment: protein-binding microarray (RPBM); PBS, 2% BSA, 51.3 ng/ul salmon testes DNA, 50 uM zinc acetate, 200 nM TF, 25 C, 1 h; high values mean tight binding
Conditions: protein: recombinant; tags: N-terminal polyhistidine and DsRed monomer fusion (pET32a); label: CyDye5-dUTP incorporated in the synthesized complementary strand; 3' TTTTT single-stranded linker to array surface; dsDNA, one strand shown
Procedure, shortened: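 The binding signal is fluorescence intensity per feature, in arbitrary units, read on an Axon 4000B scanner. Polyhistidine- and DsRed-tagged transcription factors (N-terminal fusions) from E. coli BL21-CodonPlus were purified on Ni–NTA and applied at 200 nM for 1 h at 25 °C to a double-stranded, BSA-blocked custom Agilent array in buffer with 50 µM zinc acetate.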

Sequence | binding signal
AATAACTAATTGCATAGATTGTGACTAATTTGCGATGCGACGGAGTCACCTAGTGCAG | 55200 fluorescence intensity (a.u.)
TCAGACAAATTAAGTTTTAGCTTAGCTTATCACTTAACGGCGGAGTCACCTAGTGCAG | 7680 fluorescence intensity (a.u.)
TGGTATTTAATTATTTGTTAGAGTCATCATTGGTCTATAACGGAGTCACCTAGTGCAG | 8940 fluorescence intensity (a.u.)
ATGATCAATCAGTAGATTATGCCCTGGTTATTCTTTATAACGGAGTCACCTAGTGCAG | 25400 fluorescence intensity (a.u.)
TTCAATTGATTATGAACTGCTTGTACTCTAATCAATGGTACGGAGTCACCTAGTGCAG | 55800 fluorescence intensity (a.u.)
TAAATTGACAAATTCAACCTAGGCCTGGACTTATTTGGCGCGGAGTCACCTAGTGCAG | 57500 fluorescence intensity (a.u.)
TATGATTTATAAATTAATGGATTTAAAGTTTTAAGTTAATCGGAGTCACCTAGTGCAG | 43900 fluorescence intensity (a.u.)
ACTCAGTATACACTAATTAGCAATTATTACCGAAATTGTACGGAGTCACCTAGTGCAG | 23400 fluorescence intensity (a.u.)
GTATGGATCACCTGATTAATTGGGCCGTCGTTCCATTCCCCGGAGTCACCTAGTGCAG | 9310 fluorescence intensity (a.u.)
CCTTGATGATTGAACCAGTCAGCCCCAACATCTCTATAAACGGAGTCACCTAGTGCAG | 25800 fluorescence intensity (a.u.)
AGCGCAACTAATTAAACTAGGCTTATCAGGCGACAGCGGCCGGAGTCACCTAGTGCAG | 4920 fluorescence intensity (a.u.)
TAGTAGATTGATTTCCTTAACCGAATATAGCAGGAATCCGCGGAGTCACCTAGTGCAG | 52900 fluorescence intensity (a.u.)
ACCCTCATCTCTTCTCCTGATTGAATTGTCTTCCTCAACCCGGAGTCACCTAGTGCAG | 30400 fluorescence intensity (a.u.)
ACATAACATATGAGATTGAAATTTCTTGAACCATACATTACGGAGTCACCTAGTGCAG | 9950 fluorescence intensity (a.u.)
CATAATGATTGCGTTGAACGTTGGTTGCTTGATCATCTTTCGGAGTCACCTAGTGCAG | 18600 fluorescence intensity (a.u.)
ATATTGATTGATTGGTTATTCGCAAGAAACATGACTGTTCCGGAGTCACCTAGTGCAG | 63800 fluorescence intensity (a.u.)
CCAAATTTAATTTTACCTATTTTAAATGTGGCGATATATCCGGAGTCACCTAGTGCAG | 17900 fluorescence intensity (a.u.)
GCAAATTGAATTAATTCGTGTGATATTTGTTCTGCACCGGCGGAGTCACCTAGTGCAG | 59500 fluorescence intensity (a.u.)
GCCTTAACTTTGTGATCATATCTTCATCTTCATTAGGCCTCGGAGTCACCTAGTGCAG | 4300 fluorescence intensity (a.u.)
TGATAAATTTGATGTTTATATGTTAAATTATAGTAGTTTGCGGAGTCACCTAGTGCAG | 17600 fluorescence intensity (a.u.)
TTGTGAAATGTTGATGAGGCTGATTGAGCGAGAAGCAGTGCGGAGTCACCTAGTGCAG | 20000 fluorescence intensity (a.u.)
TCTGATTGATGATGACGATGATGGCGGCTGTGCAGCTGAACGGAGTCACCTAGTGCAG | 47600 fluorescence intensity (a.u.)

Sequence | binding signal
TATATATATATATATATATATATATATATATATATAGACACGGAGTCACCTAGTGCAG | 7880 fluorescence intensity (a.u.)
AAGCATCAATTCGTTGCCTGATTAGTACAACACTGTTGTGCGGAGTCACCTAGTGCAG | 5420 fluorescence intensity (a.u.)
GCAATAATAATTACTGATAGCCACCACTATCAATAATAATCGGAGTCACCTAGTGCAG | 12600 fluorescence intensity (a.u.)
AAGTCTAATTAATTCATAATTAGCACATGTTTACTGTAGCCGGAGTCACCTAGTGCAG | 53800 fluorescence intensity (a.u.)
CGTGAGTGAAATTTTAATTACGTGTACATATAGGGGAGTACGGAGTCACCTAGTGCAG | 20500 fluorescence intensity (a.u.)
ATAAAATGTAAATTATGCTTAAAATGCTTTTAGTGATAAACGGAGTCACCTAGTGCAG | 4750 fluorescence intensity (a.u.)
GAGAACTCTAATGAATTAGATTATATTCATGCTTGTTGATCGGAGTCACCTAGTGCAG | 5820 fluorescence intensity (a.u.)
GTCATAATTTGAAATTCAAATTTAAACTATTCAAACAAAGCGGAGTCACCTAGTGCAG | 23300 fluorescence intensity (a.u.)
CTCAAGCTTAATTAAGCTCGTAATCTCATATAACCTCTTTCGGAGTCACCTAGTGCAG | 57900 fluorescence intensity (a.u.)
TTTCTTAATTGTATTTCTATATGGACTTGATACCCTTCTTCGGAGTCACCTAGTGCAG | 18900 fluorescence intensity (a.u.)
ATGGGCCACGGGCCCACGGACCATACGCATAGGATTCAACCGGAGTCACCTAGTGCAG | 59500 fluorescence intensity (a.u.)
AATTAAATTAGAGTATTCAGTTTGTATATAGTACATTTGTCGGAGTCACCTAGTGCAG | 14000 fluorescence intensity (a.u.)
TGTCTAATTGGTATCGTGAAGACTCTGAACCATTTCCATCCGGAGTCACCTAGTGCAG | 35200 fluorescence intensity (a.u.)
TCGTCAGGTTAATCAAGGGAGGATTGAACGAGATTTCGTGCGGAGTCACCTAGTGCAG | 5920 fluorescence intensity (a.u.)
TGTAATTATAATTTATTTTATTGTGATTTGATTTATCATCCGGAGTCACCTAGTGCAG | 59800 fluorescence intensity (a.u.)
AAAATTACAGTCTTATTTAACTAAAATTACATATGTAAATCGGAGTCACCTAGTGCAG | 5170 fluorescence intensity (a.u.)
ATATGATAGAAAAGTTGTGTATGTATGAAATGTTTGATGTCGGAGTCACCTAGTGCAG | 9060 fluorescence intensity (a.u.)
CTTGTTATTGAATAATGGATTAACTAACTAATAACTAACGCGGAGTCACCTAGTGCAG | 12800 fluorescence intensity (a.u.)
GCCAAATTGACAGAGTTACCTCGCTATATAAGGCTGCCCACGGAGTCACCTAGTGCAG | 57600 fluorescence intensity (a.u.)
TCTAAACTGATAATTGCAAATTGTAATTGATAGCATTGAGCGGAGTCACCTAGTGCAG | 63700 fluorescence intensity (a.u.)
AACAGCTGATGAGTGATGATTGACAGACATCACACGCGGACGGAGTCACCTAGTGCAG | 57600 fluorescence intensity (a.u.)
TGGTATATTAATTATTTCCTTTCCTTCCTTTCCCTTCCGACGGAGTCACCTAGTGCAG | 5690 fluorescence intensity (a.u.)

Sequence | binding signal
GGTATAACCTAAAGTTTATCCGTTTGTAGAGCGAATGTTTCGGAGTCACCTAGTGCAG | 14400 fluorescence intensity (a.u.)
ATACATTAATTTGATGCCCCAATAGAAGCACGCCAATCATCGGAGTCACCTAGTGCAG | 12000 fluorescence intensity (a.u.)
ATTTATTAATATTAATATTATTGTGGGAAATTTTAGAATGCGGAGTCACCTAGTGCAG | 3460 fluorescence intensity (a.u.)
TGTTGGTTAAGTAATTAATTAAGTCTTGGCTATTGGCGATCGGAGTCACCTAGTGCAG | 13500 fluorescence intensity (a.u.)
TCGACTTCTGATTGATGTCAGTAATGGTGTACCAGTGCTGCGGAGTCACCTAGTGCAG | 41200 fluorescence intensity (a.u.)
GGTTTATTCAATTATGAAATTTTACTCCCCTATGTACTAACGGAGTCACCTAGTGCAG | 11100 fluorescence intensity (a.u.)
ACTATCGTAGGTAGCCAATCAATTTAACATTTCACTCAAGCGGAGTCACCTAGTGCAG | 3630 fluorescence intensity (a.u.)
TCCACCGCGACATGTGATTGGAGGTAAGAGCATGTGAACCCGGAGTCACCTAGTGCAG | 5650 fluorescence intensity (a.u.)
GCACTGATTGAATTGAACTGTATAGAACAAAATGAAATTTCGGAGTCACCTAGTGCAG | 19600 fluorescence intensity (a.u.)
CTATATAAAACTGATTGATTCATATTACTACGACGTTTTACGGAGTCACCTAGTGCAG | 6690 fluorescence intensity (a.u.)
GATAAGTAAATTAATTGGAAGAAAGAAATCAGTGGGGAGGCGGAGTCACCTAGTGCAG | 13500 fluorescence intensity (a.u.)
ACACAGCTAATTAGCTCTATGACTAAATGAATAAAATGACCGGAGTCACCTAGTGCAG | 25800 fluorescence intensity (a.u.)
AGATAATTTGTGATTGATGTCATAGTAGTAGAGAAAACCACGGAGTCACCTAGTGCAG | 46800 fluorescence intensity (a.u.)
CAAAACTGTCATTTTGTATGATTTCTCTCTCATCAATTGGCGGAGTCACCTAGTGCAG | 17500 fluorescence intensity (a.u.)
TGCTAGTTAAATTGGGATAAAATAATGGGCCCATTTATTTCGGAGTCACCTAGTGCAG | 4520 fluorescence intensity (a.u.)
ACCCTAATTCTCCTAATCTCTTAGGAAATATGGAAGAAGCCGGAGTCACCTAGTGCAG | 3170 fluorescence intensity (a.u.)
GTTTGATTGTTTTCTAGTGTACTACACTTCCCTAGAACGTCGGAGTCACCTAGTGCAG | 55000 fluorescence intensity (a.u.)
ATGGTTTGACTTGGATAAACTGGATTCTTAACTCAAACCTCGGAGTCACCTAGTGCAG | 3410 fluorescence intensity (a.u.)
TACTATCAACTCTGTTAAAATTGAAGAATTTTGACTAAAACGGAGTCACCTAGTGCAG | 3310 fluorescence intensity (a.u.)
ATGGATTAATTAGGCTCAAAAGATTTGTCTCACTATTTCCCGGAGTCACCTAGTGCAG | 13500 fluorescence intensity (a.u.)
GTGACATCATAATTTAGATTTAACTTATTCGTGCATATTACGGAGTCACCTAGTGCAG | 9460 fluorescence intensity (a.u.)
